According to PubChem BioAssay:
Inconclusive results are not listed. Activity calls are given as the source filed them.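 The calls were made as follows, unless noted: active = viability at or below 27.92% in each of two runs, the all-compound median minus 4 SD; inconclusive = no clear call, values can overlap the other calls; inactive = the rest.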

Experiments:
[1] = Her2 expression decrease, cell viability multiplex – SKBR3 breast tumor cells, AlphaScreen, ATP viability, primary screen (AID 461;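 active = Her2 level under about 52% in both replicate screens, with viability over 70% of control, limit read from the data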;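 as to Her2 level: lower value means less Her2 protein in the cells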;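 as to viability: percent of carrier control wells set as 100% viability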); conditions: SKBR3 Her2 protein level, 18-24 h, measured here: SKBR3 viability, ATP luminescence, at 10 µM
[2] = biological target: Receptor tyrosine-protein kinase erbB-2 (Homo sapiens) (UniProt P04626); test: as above; conditions: 18-24 h, at 10 µM, stronger effect = lower value
Chain of Receptor tyrosine-protein kinase erbB-2 (Homo sapiens) (P04626 whole entry, looked up): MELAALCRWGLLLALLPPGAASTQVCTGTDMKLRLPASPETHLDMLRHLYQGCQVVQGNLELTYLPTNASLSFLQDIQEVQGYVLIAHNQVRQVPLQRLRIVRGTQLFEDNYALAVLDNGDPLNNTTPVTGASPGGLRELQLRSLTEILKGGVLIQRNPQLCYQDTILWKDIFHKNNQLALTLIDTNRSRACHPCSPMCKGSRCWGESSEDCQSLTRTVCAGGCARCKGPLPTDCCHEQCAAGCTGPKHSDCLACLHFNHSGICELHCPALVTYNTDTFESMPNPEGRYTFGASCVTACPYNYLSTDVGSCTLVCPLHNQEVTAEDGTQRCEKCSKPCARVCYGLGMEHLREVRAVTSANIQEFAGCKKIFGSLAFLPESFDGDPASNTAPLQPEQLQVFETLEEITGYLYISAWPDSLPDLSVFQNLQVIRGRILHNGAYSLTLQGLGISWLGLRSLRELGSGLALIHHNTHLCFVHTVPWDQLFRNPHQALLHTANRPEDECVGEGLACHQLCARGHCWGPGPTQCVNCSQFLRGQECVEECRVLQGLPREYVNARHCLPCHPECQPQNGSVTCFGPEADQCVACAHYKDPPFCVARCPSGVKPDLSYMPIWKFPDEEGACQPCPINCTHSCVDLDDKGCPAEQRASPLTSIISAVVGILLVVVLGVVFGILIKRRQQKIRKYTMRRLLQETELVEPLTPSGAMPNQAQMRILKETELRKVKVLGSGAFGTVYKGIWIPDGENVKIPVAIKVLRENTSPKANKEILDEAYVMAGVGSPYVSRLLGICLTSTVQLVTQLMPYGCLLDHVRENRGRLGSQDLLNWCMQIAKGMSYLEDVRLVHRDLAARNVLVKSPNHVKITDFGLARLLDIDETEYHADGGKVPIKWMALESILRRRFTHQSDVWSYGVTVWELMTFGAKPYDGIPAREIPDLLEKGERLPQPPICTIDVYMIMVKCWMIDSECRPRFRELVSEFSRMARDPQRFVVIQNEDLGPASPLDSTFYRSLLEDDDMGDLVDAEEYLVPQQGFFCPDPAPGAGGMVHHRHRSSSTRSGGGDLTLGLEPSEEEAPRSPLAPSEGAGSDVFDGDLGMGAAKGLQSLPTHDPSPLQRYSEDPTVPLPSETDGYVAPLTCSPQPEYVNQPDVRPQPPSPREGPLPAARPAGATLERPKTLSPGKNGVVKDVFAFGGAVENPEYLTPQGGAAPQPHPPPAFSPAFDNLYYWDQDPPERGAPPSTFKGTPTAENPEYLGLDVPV

[3] = reduced viability of SK-BR-3 breast cancer cells – cell-based, 24 h, human, pilot screen (AID 572;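 active = viability at or below 10% of carrier control in both of two separate runs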;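 also: compound exposure lasted between 18 and 24 h rather than exactly 24 h; 100% = carrier-treated control wells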); conditions: SK-BR-3 viability, CellTiter-Glo luminescence, at 10 µM, stronger effect = lower value
[4] = HUVEC growth inhibition – cell-based, human, primary screen (AID 575;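 active = viability at or below 30% in both replicate assays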;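 also: 100% = median of untreated cell wells with 0.1% DMSO on each plate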); conditions: HUVEC proliferation, CellTiter-Glo luminescence, 72 h; at 10 µM; stronger effect = lower value
[5] = H69AR cell proliferation blockers – human, duplicate replicates, primary screen (AID 580;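 active = viability at or under a set limit in both replicates, limit being median viability minus 3 SD, cut at about 48% in these data, passing the limit was not always enough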;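 also: 100% = mean luminescence of untreated wells and 0% = no signal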); conditions: H69AR lung tumor cells viability, ATP luminescence, 72 h; at 10 µM; stronger effect = lower value
[6] = MRP1 drug-resistance reversers in H69AR cells – cell-based, doxorubicin co-treatment, pilot screen (AID 601;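 active = viability loss from added drug above about 55%, and viability with drug at most 40%, in both replicates, limit read from the data, passing the limit was not always enough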); conditions: CellTiter-Glo, 72 h, at 10 µM; for differential viability (reversal): stronger effect = higher value
[7] = yeast transport mutant growth inhibition pilot in 384-well plates, post-Golgi transport modulator project (AID 636; in the data active = inhibition above about 31%); conditions: absorbance 615 nm, about 18 h, stronger effect = higher value
[8] = growth suppression of yeast trafficking mutant, preliminary HTS, modulators of trafficking downstream of Golgi apparatus project, 1536-format plate, OD 615 nm (AID 637; in the data active = inhibition above about 30%); conditions: yeast transport mutant growth, absorbance 615 nm, 18 h; stronger effect = higher value
[9] = S. cerevisiae growth inhibition in permissive medium (OD615), pilot counter-assay for S. cerevisiae lifespan shortening project, permissive growth control (AID 705;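 active = growth inhibition above 25% in both replicates, a cutoff set 3 SD above the mean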); conditions: OD615, 24 h, at 10 µM, stronger effect = higher value
[10] = S. cerevisiae growth inhibition in restrictive medium, OD615, pilot screen, restrictive growth control, yeast lifespan reduction project (AID 706;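 active = growth inhibition above a set limit, 3 SD over mean compound inhibition, in both replicates, cut at about 43% in these data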;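 also: modified DeaD lifespan yeast strain shifted to restrictive glucose medium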); conditions: OD615, 48 h, at 10 µM, stronger effect = higher value
[11] = doxorubicin toxicity protection in MRP-1 cells – H69AR cells, CellTiter-Glo, duplicate, MRP-1 activator project, pilot screen (AID 807;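 active = viability increase at or above a cutoff of the median across tested compounds plus 3 SD, cut at about 8.5% in these data, passing the limit was not always enough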;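 also: compound pretreatment 18-22 h then 72 h combined with doxorubicin; 0% = doxorubicin alone and 100% = vehicle without doxorubicin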); conditions: H69AR viability with doxorubicin, CellTiter-Glo luminescence; at 10 µM; stronger effect = higher value
[12] = viability of HCT116 without oncogenic beta-catenin – human colon tumor cells, pilot screen (AID 823;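 active = cell viability at or below a set limit in both duplicate runs, the limit being the all-compound median minus 4 SD, cut at about 23% in these data, passing the limit was not always enough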;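 also: 0% = wells killed by 20 µM Hyamine and 100% = untreated DMSO cell wells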); conditions: HCT116 beta-catenin knockout viability, CellTiter-Glo, 60 h; at 10 µM; stronger effect = lower value
[13] = viability of PTEN-null HCT116 cells – cell-based, HCT116 clonal line, CellTiter-Glo, pilot screen (AID 824); conditions: HCT116 PTEN-deleted viability, 60 h, at 10 µM, stronger effect = lower value;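 also: 0% = 20 µM Hyamine control and 100% = vehicle cell control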
[14] = RAM pathway blockade in budding yeast – dse1pr::URA3 reporter, 5-FOA selection, pilot screen (AID 869;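 active = inhibition over a set limit, the all-compound mean plus 3 SD, in both replicate runs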;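 also: 0% = DMSO wells with no growth and 100% = 10 µM 1-NA-PP1 with full growth; RAM network block rescues cells from 5-FOA so hits raise OD615 growth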); conditions: S. cerevisiae dse1pr::URA3 5-FOA growth, OD615, 2 d; at 10 µM; stronger effect = higher value; strain carries analog-sensitive mutant Cbk1 kinase
[15] = RAM signaling pathway blockade in yeast – S. cerevisiae, Pdr1DBD-CYC8 efflux-inhibited sensitized strain, primary screen (AID 1298;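 active = RAM network inhibition above 8.4% in each of two replicates, 3 SD over the compound average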;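 also: 0% = DMSO untreated cells without growth and 100% = 10 µM 1-NA-PP1 full growth; higher means more yeast growth rescued from 5-FOA killing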); conditions: S. cerevisiae cbk1-as DSE1-URA3 strain, 5-FOA growth OD615, 2 d; at 50 µM; stronger effect = higher value
[16] = H69AR cells + 2 uM doxorubicin, measured here: viability with 2 uM doxorubicin, stronger effect = lower value
[17] = H69AR cells, compound alone cytotoxicity

Row | Compound | viability [1] | Her2 level [2] | viability [3] | viability [4] | viability [5] | differential viability (reversal) ([6]; H69AR cells + 2 uM doxorubicin) | viability [6, 16] | viability [6, 17] | inhibition [7] | inhibition [8] | growth inhibition [9] | growth inhibition [10] | viability increase [11] | viability [12] | viability [13] | inhibition [14] | RAM network inhibition [15]
1 | COc1cccc(-c2nc(CS(=O)(=O)CC(=O)N3CCN(c4ccccn4)CC3)c(C)o2)c1 | 90% | 112% (inactive) | 90% (inactive) | 81% (inactive) | 90.9% (inactive) | 12.7% (inactive) | 78.3% | 90.9% | -4% (inactive) | 3.61% (inactive) | 0.71% (inactive) | -2.45% (inactive) | -0.47% (inactive) | 73.3% (inactive) | 71.6% (inactive) | 0.835% (inactive) | 5.35% (inactive)
2 | COC(=O)CSC1=C(C#N)C(c2ccc(F)cc2)CC(=O)N1 (stereo not drawn) | 109% | 105% (inactive) | 109% (inactive) | 101% (inactive) | 80.8% (inactive) | 0.195% (inactive) | 80.6% | 80.8% | -4.93% (inactive) | -4.75% (inactive) | 9% (inactive) | -15.4% (inactive) | -0.35% (inactive) | 100% (inactive) | 95.9% (inactive) | 0.905% (inactive) | -1.71% (inactive)
3 | COc1ccc(C2CC(c3ccco3)n3ncnc3N2)cc1 (stereo not drawn) | 88% | 97% (inactive) | 88% (inactive) | 93.1% (inactive) | 95.4% (inactive) | -3.17% (inactive) | 98.6% | 95.4% | -3.07% (inactive) | -8.5% (inactive) | -4.26% (inactive) | 1.61% (inactive) | -0.91% (inactive) | 97.7% (inactive) | 94.6% (inactive) | 2.36% (inactive) | 0.32% (inactive)
4 | Cc1ccc(-c2cc(C(=O)Nc3cc(C)on3)c3ccccc3n2)c(C)c1 | 77.5% | 99.5% (inactive) | 77.5% (inactive) | 96% (inactive) | 84.7% (inactive) | -5.17% (inactive) | 89.9% | 84.7% | -4.67% (inactive) | 3.67% (inactive) | -8.89% (inactive) | -8.38% (inactive) | -0.76% (inactive) | 87.4% (inactive) | 82.4% (inactive) | 1.68% (inactive) | 7.01% (inactive)
5 | C=CCc1ccccc1OCCCCN1CCCC1 | 70.5% | 101% (inactive) | 70.5% (inactive) | 77.1% (inactive) | 83.3% (inactive) | -1.74% (inactive) | 85.1% | 83.3% | -9.05% (inactive) | -1.31% (inactive) | 7.25% (inactive) | -3.4% (inactive) | -7.03% (inactive) | 77.1% (inactive) | 80.8% (inactive) | 0.91% (inactive) | 1.88% (inactive)
6 | COc1ccc(C(=O)CN2C3=NCCCN3c3ccccc32)cc1OC | 89% | 109% (inactive) | 89% (inactive) | 81.3% (inactive) | 82.4% (inactive) | 5.29% (inactive) | 77.1% | 82.4% | -0.39% (inactive) | 2.5% (inactive) | -6.53% (inactive) | -6.88% (inactive) | -2.15% (inactive) | 56.2% (inactive) | 64.7% (inactive) | 1% (inactive) | 2.03% (inactive)
7 | CC(C)(C)SCCNC(=O)CN1C(=O)c2ccccc2S1(=O)=O | 97% | 92.5% (inactive) | 97% (inactive) | 101% (inactive) | 106% (inactive) | 8.94% (inactive) | 97.4% | 106% | -4.67% (inactive) | 0.82% (inactive) | -13% (inactive) | -6.21% (inactive) | -0.57% (inactive) | 103% (inactive) | 99.8% (inactive) | 1.42% (inactive) | 4.44% (inactive)
8 | COC(=O)CCCCCc1ccc(C(C)=O)s1 | 86.5% | 84.5% (inactive) | 86.5% (inactive) | 105% (inactive) | 100% (inactive) | 13.6% (inactive) | 86.5% | 100% | -1.33% (inactive) | -1.61% (inactive) | -3.98% (inactive) | -1.53% (inactive) | 0.73% (inactive) | 96.7% (inactive) | 95% (inactive) | 0.02% (inactive) | 3.12% (inactive)
9 | COc1cccc(-n2c(SCC(=O)N3CCCC3)nc3c([nH]c4ccccc43)c2=O)c1 | 83% | 80.5% (inactive) | 83% (inactive) | 74.5% (inactive) | 76.1% (inactive) | -1.79% (inactive) | 77.9% | 76.1% | -5.2% (inactive) | -1.83% (inactive) | -8.48% (inactive) | -21.2% (inactive) | -6.23% (inactive) | 90.3% (inactive) | 85.7% (inactive) | 1.42% (inactive) | 7.87% (inactive)
